TLR4-MyD88 BLA: blocks binding of human TLR4 to MyD88; HeLa CL3-4 TLR4/MyD88 BLA complementation, FRET ratio; 0.18% of 200,000 active; inhibition, % at 8.4 µM; in the data active = inhibition above about 25%;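 also: 0% = vehicle and 100% = reference inhibitor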
Myeloid diff MLP: myeloid differentiation induction; ER-HoxA9 myeloid progenitors, lysozyme-GFP differentiation, flow cytometry; calls only at 10 µM; 1% of 360,000 active; AID 624256;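 active = normalized GFP-positive differentiation at or above the plate's own cutoff, the solvent-only control mean plus 3 SD; inconclusive = no clear call, values can overlap the other calls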;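 also: cells exposed to compound for four days before flow analysis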
ABCB6 inh 2: inhibitors of human ABC transporter ABCB6; AID 602162; Q9NP58; fluorescence ratio to DMSO, % at 10 µM; K562-ABCB6 porphyrin accumulation, flow cytometry, 1 h; stronger effect = lower value; 0.19% of 360,000 active;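 active = fluorescence ratio to DMSO below 75%, the collection mean minus 3 SD; inconclusive = too few cells collected in the well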;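 also: signal is porphyrin accumulated inside mitochondria; 100% equals median channel fluorescence of DMSO control wells; lower ratio means ABCB6 inhibition with less porphyrin fluorescence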
NOD2 RIPK2 PPI: NOD2-RIPK2 protein interaction inhibition; O43353; CHO BLA complementation NOD2-RIPK2, CCF4 ratio; inhibition, % at 4.98 µM; 0.38% of 360,000 active; AID 624267; in the data active = inhibition above about 21%;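 also: 0% = vehicle only and 100% = reference blocker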
TLR9-MyD88 inh: TLR9-MyD88 interaction inhibition | CHO BLA complementation TLR9-MyD88, CCF4 FRET ratio | inhibition, % at 4.98 µM | 0.21% of 340,000 active | AID 504734;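 active = inhibition above the mean over all tested compounds plus 3 SD, cut at about 21% in these data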;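 also: 0% = DMSO only wells and 100% = clavulanate BLA inhibitor control wells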
Myeloid diff CP1: compounds promoting myeloid differentiation; shares compounds with Myeloid diff MLP; ER-HoxA9 myeloid progenitors, GFP/Mac1 double-positive flow; calls only; 2% of 2,300 active;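 active = share of green or green-and-red cells above 9 and 9% in run 1 or 4 and 3% in run 2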
GFP autofluor: compound fluorescence in myeloid differentiation counter-screen; fluorescence response, % (test concentration not listed); 7.4% of 2,300 active; AID 651707; shares compounds with Myeloid diff MLP; ER-HoxA9 myeloid progenitors, no estrogen, GFP autofluorescence flow cytometry; vehicle wells 0%, positive control 100%;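 active = over 5% cells positive for green fluorescent reporter, or over 2% positive for both it and APC stain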;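 also: range taken on the double positive population between DMSO and positive control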
* = called active by the depositor; i = inactive; ? = inconclusive; / = no result given; + = active, no number. Hits are enriched below; roughly 1.7% of the tested compounds scored in any of these assays.

SMILES | TLR4-MyD88 BLA | Myeloid diff MLP | ABCB6 inh 2 | NOD2 RIPK2 PPI | TLR9-MyD88 inh | Myeloid diff CP1 | GFP autofluor
CC(C)(C)n1nnnc1C(c1ccccc1)N1CCN(c2c(Cl)cncc2Cl)CC1 (centres undefined) | / | i | 92 | 4 | / | / | /
O=C(CN1CCN(c2ncccn2)CC1)Nc1ccccc1-n1cccc1 | 1 | + | 104 | -19 | 1 | i | 0
CCN1CCN(c2ccc(S(=O)(=O)N3CCCCC3)cc2NC(=O)c2ccc([N+](=O)[O-])s2)CC1 | / | + | 97 | 15 | 1 | i | 0
O=C(CSc1nnc(-c2ccccc2)o1)N1CCc2ccccc2C1 | 4 | i | 93 | 7 | 14 | / | /
O=C(CC1C(=O)NCCN1C(=O)Nc1ccccc1)Nc1cccc(C(F)(F)F)c1 (centres undefined) | 3 | + | 89 | 4 | 5 | i | 1
CCc1sc(NC(=O)CCC(=O)O)nc1-c1cc2ccccc2oc1=O | -4 | i | 99 | 2 | -2 | / | /
Cn1cccc1C1C=C(c2ccc(C(C)(C)C)cc2)Nc2ncnn21 (centres undefined) | / | i | 97 | 3 | 1 | / | /
Cc1ccc(-c2noc(CN(C(=O)CCN3C(=O)c4ccccc4C3=O)C(C)C)n2)cc1 | 17 | + | 95 | 1 | 5 | i | 0
CCN(CC(=O)NCCCn1ccnc1)S(=O)(=O)c1ccc(C)cc1 | / | i | 103 | 0 | -6 | / | /
Cc1cccc(OCC(=O)Nc2ccc3c4c(cccc24)CC3)c1C | 9 | i | 104 | -5 | 20 | / | /
COc1cc(OC)cc(-c2ncc3ccccn23)c1 | -9 | i | 114 | 5 | 0 | / | /
CCOC(=O)c1c(NC(=O)CNCCOC)sc2c1CCCC2 | -6 | i | 100 | 3 | 2 | i | 0
COc1cccc(C(=O)Nc2ccc(NC(C)=O)cn2)c1 | 8 | i | 104 | -10 | -9 | i | 0
O=C(CCCn1ncn2c(cc3occc32)c1=O)NCc1cccc(Cl)c1 | / | ? | 89 | -6 | 3 | / | /
COc1cccc(N(CC(=O)NCc2ccco2)C(=O)CCC(=O)Nc2nccs2)c1 | / | i | 97 | 4 | -1 | / | /
Cc1cc(C)n(-c2nc3ccccc3nc2N2CCC(C)CC2)n1 | 2 | i | 76 | 4 | 9 | / | /
CC1CC2(CCCCC2)Nc2c1ccc1ccccc21 (centres undefined) | 4 | + | 101 | 0 | -4 | i | 12*
CC1=CC(c2ccc(Cl)cc2)n2nc(N3C(=O)CCC3=O)nc2N1 (centres undefined) | 3 | i | 101 | -15 | 0 | / | /
CCOc1ccc(C(=O)Nc2cccc(-c3nc4cccnc4o3)c2)cc1Cl | 1 | + | 92 | -9 | -4 | i | 0
CN(C(=O)COC(=O)c1ccc[nH]c1=O)C1CCCCC1 | -16 | i | 102 | -8 | 9 | i | 1
COc1ccc(-c2nn(-c3ccccc3)cc2/C=N/Nc2ccc(S(N)(=O)=O)cc2[N+](=O)[O-])cc1OC | 10 | i | 98 | -2 | -4 | i | 0
COCCCC1CCN(C(=O)C2CCC(=O)N(CC3CCCCC3)C2)CC1 (centres undefined) | / | i | 101 | -9 | -12 | / | /
COc1ccc(-c2cc(C(=O)OCC(=O)N(C)C3CCS(=O)(=O)C3)c3ccccc3n2)cc1OC (centres undefined) | -2 | i | 92 | 9 | 12 | / | /
COc1ccc(CNc2ccccc2)cc1Br | -13 | i | 108 | 0 | -10 | i | 0
CCC1(c2ccc(F)cc2)NC(=O)N(CC(=O)N2CCN(S(=O)(=O)c3ccc(C)cc3C)CC2)C1=O (centres undefined) | / | + | 98 | 1 | -22 | i | 3
SMILES | TLR4-MyD88 BLA | Myeloid diff MLP | ABCB6 inh 2 | NOD2 RIPK2 PPI | TLR9-MyD88 inh | Myeloid diff CP1 | GFP autofluor
O=S(=O)(NC1=NCCCCC1)c1ccc(Cl)cc1Cl | / | i | 97 | 4 | 0 | / | /
COc1cccc(NC(=O)C2CCC(CNS(=O)(=O)c3ccc4c(c3)CC(C)N4C(C)=O)CC2)c1 (centres undefined) | / | i | 95 | 8 | 7 | / | /
CCN(CC)c1ccc(/C=C2\CCC(/C=C(\C#N)C(=O)Nc3ccccc3F)=C2N2CCOCC2)cc1 | 10 | i | i | 0 | 6 | i | 5.5*
COc1cccc(NC(=O)CN(C)C(=O)CC2CCCC2)c1 | / | i | 100 | -9 | 0 | i | 0
CC(C)CC(NC(N)=O)C(=O)NCc1ccc(Cl)cc1 (centres undefined) | -9 | i | 106 | -10 | 11 | / | /
Cc1cc(NS(=O)(=O)c2ccc(NC(=O)/C=C/c3ccccc3Cl)cc2)no1 | / | i | 103 | -1 | 0 | / | /
O=C(OCC(=O)N1CCc2ccccc2C1)c1cccnc1Cl | 14 | i | 96 | 2 | 5 | / | /
Cn1c(=O)c2cc(NC(=O)NCc3ccc(F)cc3)ccc2n1C/C=C/c1ccccc1 | / | + | 102 | -2 | / | + | 0
O=C(N/N=C/c1ccc([N+](=O)[O-])o1)C1CCCC1 | / | / | 98 | -9 | -2 | / | /
Cc1c(C(=O)C(C)C)n(C)c2ccccc12 | 8 | i | 87 | -1 | 4 | i | 0
CN(CC(=O)O)S(=O)(=O)c1ccc2c(c1)NC(=O)CC(=O)N2 | 14 | i | 102 | -13 | 2 | / | /
COc1ccc(C(C)NC(=O)CCc2ccccc2)cc1 (centres undefined) | / | i | 97 | -5 | -1 | / | /
O=C(NC1CCCCCCC1)c1ccc2c(c1)OCO2 | 4 | i | 102 | 4 | -4 | / | /
COC(=O)c1ccc(NC(=O)C(=O)N2CCN(C(=S)Nc3ccc(C)cc3)CC2)cc1 | -9 | i | 90 | -13 | 5 | i | 0
Cc1cccc(NC(=S)N/N=C/c2ccc([N+](=O)[O-])s2)c1 | 3 | i | 362 | 7 | 6 | i | 62*
Cc1cc(N2C(=O)C3C4CC(C(Br)C4Br)C3C2=O)no1 (centres undefined) | 5 | i | 102 | -6 | -9 | / | /
Nc1cc(N)nc(SCC(=O)N2CCN(S(=O)(=O)c3ccccc3)CC2)n1 | / | i | 98 | -1 | 3 | / | /
COc1cc(NCCCNC(C)C)c2nccc(C)c2c1 | / | + | 114 | 1 | 5 | i | 0
CCn1c(=O)c2c(nc3n2CCN3c2ccccc2)n(C)c1=O | 12 | i | 94 | 5 | 4 | / | /
CCCCCCCCC1=NCCc2c1[nH]c1ccccc21 | / | i | 109 | 13 | 8 | i | 0
O=C(CSc1nnc(Cc2ccccc2)n1-c1cccc(Cl)c1)N1CCOCC1 | 5 | i | 92 | 11 | 3 | / | /
O=C(Nc1sccc1C(=O)NCc1ccco1)c1cccnc1 | 0 | i | 104 | -9 | 7 | i | 0
CC(C)OCCCNC(=O)c1ccc(NC(=O)C2=CSCCO2)cc1 | / | i | 101 | 10 | -11 | / | /

Bioassay records from PubChem BioAssay.
